Each structure is given as a SMILES string. Several values for one entry are separate records, joined by “and”; a condition that tells them apart may be missing. Equal values may be shown once. Hit rate of the full screen: of about 16,000 compounds, about 5,800 (36%) were called active. About 23% were inconclusive and are not listed. This is one part of the list. Unmarked numbers belong to inactive results. The call rests on the fitted dose curve; in most records, active means well fitted curve in the direction sought with a large enough effect; inconclusive means small, poorly fitted or top-dose-only effect, or effect the other way; inactive means no such curve, though single readings can be large or run the other way.

These results are taken from PubChem BioAssay AID1851 (National Center for Advancing Translational Sciences (NCATS), 2009).
On the % scale 0 is the no-effect control and ±100 the full control effect.

For the assay, the target named is Cytochrome P450 2C19 (Homo sapiens) (UniProt P33261). Description: Cytochrome panel assay with activity outcomes. The following applies: recombinant CYP, pro-luciferin dealkylation, luminescence, p450-cyp2c19; series mostly up to 57.1 µM; activity, negative = inhibition: at the top concentration.
Cytochrome P450 2C19 (Homo sapiens), sequence (P33261 whole entry, looked up): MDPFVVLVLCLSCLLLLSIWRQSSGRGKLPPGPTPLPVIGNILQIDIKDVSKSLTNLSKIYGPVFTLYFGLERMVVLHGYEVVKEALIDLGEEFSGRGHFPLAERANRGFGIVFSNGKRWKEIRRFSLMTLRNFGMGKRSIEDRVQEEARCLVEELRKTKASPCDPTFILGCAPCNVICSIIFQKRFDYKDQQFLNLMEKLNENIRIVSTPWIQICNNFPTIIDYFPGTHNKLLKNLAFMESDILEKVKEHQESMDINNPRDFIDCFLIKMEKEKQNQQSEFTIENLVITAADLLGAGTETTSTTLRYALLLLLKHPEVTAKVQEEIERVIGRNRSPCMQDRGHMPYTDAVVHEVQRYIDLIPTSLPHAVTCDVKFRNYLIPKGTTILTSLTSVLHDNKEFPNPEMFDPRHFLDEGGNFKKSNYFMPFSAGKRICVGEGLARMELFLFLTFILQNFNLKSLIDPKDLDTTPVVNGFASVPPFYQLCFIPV
For `O=c1c(-c2ccc(F)c(F)c2)nc2cncnc2n1C1CC1`, the “activity, negative = inhibition” value is -7.87%.

The AC50 is the concentration at which the activity in the assay is half-maximal. For `Cc1cc(C=O)c(C)n1-c1ccc(NC2CCCC2)c([N+](=O)[O-])c1`, the half-maximal activity concentration (AC50) was 6.31 µM (active).

For the molecule `COc1cccc(Cn2c(=O)c(-c3ccc(Cl)cc3)nc3cnc(N4CCNCC4)nc32)c1`, the AC50 was 25.1 µM (active).

For `Cc1nc2cnc(Nc3ccccc3)nc2n(C)c1=O`, the AC50 entry was “inactive”.

For `O=C(O)c1ccccc1N/N=C\c1ccnc2ccccc12`, the AC50 was 15.8 µM (active).

Consider `CC(CC(=O)O)CC(=O)Nc1ccc(S(N)(=O)=O)cc1` (stereo unspecified), for which the “activity, negative = inhibition” value is -18%.

Take `Cc1nc2cnc(Nc3ccccc3)nc2n(Cc2cccs2)c1=O`: the “activity, negative = inhibition” value is -26.1%.

Turning to `CCCCn1c(SCC(=O)N2CCCC2)nc2c1c(=O)n(C)c(=O)n2C`, the “activity, negative = inhibition” value is -31.9%.

As to `Cc1cc2c(nc1C)CCCN2C[C@@H](O)CN1CCN(C)CC1`, the activity, negative = inhibition is 4.3% [at 11.4 µM].

As for `O=C1C[C@@H](O)[C@@H](O)[C@H]2[C@@H]3C(=O)N(C4CCCCC4)C(=O)[C@@H]3CC[C@H]12`, the activity, negative = inhibition was 13.8% [at 11.4 µM] and 12.1% [at 11.4 µM] and 0.0924% [at 11.4 µM].

Turning to `Cc1ccc(/C(C#N)=C/c2cccc([N+](=O)[O-])c2)cc1`, the activity, negative = inhibition is 8.97% [at 11.4 µM].

Regarding `COc1ncc2nc(-c3ccccc3)c(=O)n(-c3ccccc3)c2n1`, the “activity, negative = inhibition” value was -27.6%.

For `O=C1[C@H]2[C@H]3[C@H](O)[C@H](O)C/C(=N/OC[C@@H](O)COCc4ccco4)[C@H]3CC[C@@H]2C(=O)N1C1CCCCC1`, the activity, negative = inhibition is -5.34% [at 11.4 µM].

As for `COc1ccc(Oc2ncc3nc(-c4cc(F)cc(F)c4)c(=O)n(C)c3n2)cc1`, the “activity, negative = inhibition” value was 0.472%.

In the case of `Cc1cnc(CNc2cc(-c3ccc(C(=O)N(C)C)cc3)ncn2)cn1`, the “activity, negative = inhibition” value is 13.1%.

As for `CCOC(=O)CN1C(=O)Nc2ccc(Br)cc2C1c1ccccc1` (stereo unspecified), the AC50 is 3.98 µM (active).

As for `COc1cc(OC)c(NC(=S)Nc2cccc(C(C)=O)c2)cc1Cl`, the AC50 was 3.16 µM (active).

As for `O=C(O)[C@H]1C[C@@H](CP(=O)(O)O)CCN1`, the concentration at half-maximal activity (AC50) was 7.94 µM (active).

Turning to `CCNC(=O)NC(=O)CSc1nc2ccccc2n1CC(C)C`, the AC50 was 5.62 µM (active).

As for `Cc1[nH]c(N)nc(=S)c1CCCNc1ccccc1`, the AC50 is 2 µM (active).

As for `COc1ccccc1-c1nc(NCCNC(C)=O)c2ccccc2n1`, the “activity, negative = inhibition” value was -0.29%.

Regarding `CCOc1cc(CNCCO)cc(Br)c1OCc1ccccc1Cl`, the AC50 was 7.08 µM (active).

Turning to `CN[C@@H]1NC(=O)c2ccccc2N1Cc1ccc(F)cc1`, the activity, negative = inhibition is -2.68% [at 11.4 µM].

As for `Clc1ccc(Sc2ccc(/C=N/n3cnnc3)o2)cc1`, the AC50 was 2.82 µM (active).

On to `CCOC(=O)[C@]1(CC(=O)O)CCCC1=O`, for which the activity, negative = inhibition was 5.42% [at 11.4 µM].

For the molecule `COc1cc(/C=N/NC(=O)c2cccnc2)ccc1OC(=O)c1ccc2c(c1)OCO2`, the “activity, negative = inhibition” value is -16.9%.

As to `O=C1CSC2(CCN(CCCN3c4ccccc4Sc4ccc(Cl)cc43)CC2)N1`, the activity, negative = inhibition is -35% [at 11.4 µM].

With `C/C(=C\C1CCCCC1)C(NC(=O)c1ccc(C(F)(F)F)cc1)c1ccc(-c2ccccc2)cc1` (stereo unspecified), the “activity, negative = inhibition” value is 1.59%.

Turning to `O=C1c2ccccc2C(=O)c2c1ccc(C(=O)O)c2-c1ccc2ccccc2c1`, the concentration at half-maximal activity (AC50) is 2.51 µM (active).

With `N[C@@H](Cc1ccccc1)C(=O)O`, the activity, negative = inhibition was 8.56% [at 11.4 µM].

For the molecule `N#Cc1c2c(c(-n3cnc4ccccc43)n3c1nc1ccccc13)CCC2`, the “activity, negative = inhibition” value was -23.5%.

With `Cc1ccccc1-c1cncnc1N(C)Cc1ccco1`, the AC50 is 5.01 µM (active).

For the molecule `CC(=O)Nc1ccc(NC2=Nc3ccccc3N3C2=Nc2c(c(C)nn2-c2ccccc2)C3c2ccccc2)cc1` (stereo unspecified), the AC50 is 2 µM (active).

Turning to `COc1ccc(OC)c2[nH]c(=O)c(CCNC(=O)c3ccc(S(=O)(=O)N(C)C)cc3)cc12`, the AC50 result was “inactive”.

With `COC(=O)c1[nH]c2cc(OC)ccc2c1NC(=O)c1ccc2c(c1)OCO2`, the AC50 is 10 µM (active).

As for `S=C(Nc1ccccc1)Nc1ccccc1C#Cc1ccccc1`, the AC50 was 3.16 µM (active).

Regarding `Cc1ccc2nc(N3CCN(S(=O)(=O)c4ccc5c(c4)OCCO5)CC3)c(C#N)cc2c1`, the AC50 is 2.51 µM (active).

Turning to `O=C(NC(NCc1ccccc1)C(Cl)(Cl)Cl)c1cccnc1` (stereo unspecified), the AC50 was 4.47 µM (active).

Turning to `O=S(=O)(Nc1ccc(Cc2ccncc2)cc1)c1cccs1`, the AC50 was 0.0224 µM (active).

As for `O=C1c2ccccc2NC(c2ccc3c(c2)OCO3)N1O` (stereo unspecified), the AC50 is 10 µM (active).

Turning to `C[C@@](N)(C(=O)O)c1ccc(S(=O)(=O)O)cc1`, the “activity, negative = inhibition” value is -24.8%.

For `O=C1C=CC(=Nc2cccc3c(N=C4C=CC(=O)O4)cccc23)O1`, the activity, negative = inhibition is -74.7% [at 11.4 µM].

For the molecule `C[C@@H](CC(=O)O)[C@@H](N)C(=O)O`, the “activity, negative = inhibition” value was -23%.

`CCn1cnc2sc(C(=O)N3CCN(c4ccc(OC)cc4)CC3)c(C)c2c1=O`: the AC50 is 10 µM (active).

Consider `Clc1ccccc1CSc1nnc(/C=C/c2ccccc2)o1`, for which the AC50 was 6.31 µM (active).

On to `CO[C@@H]1COC(=O)CC=C[C@@H](C)[C@@H]2C=C[C@@H](O)[C@@H](COC(=O)C/C=C\[C@H]1C)O2`, for which the activity, negative = inhibition was -8% [at 11.4 µM].
